Screening results deposited in PubChem by National Center for Advancing Translational Sciences (NCATS).
Compounds with a hit are over-represented: about 6.9% of the library has one in this group of screens.
PLK1 PBD inh = qHTS for Inhibitors of PLK1-PDB (polo-like kinase 1 - polo-box domain): Primary Screen | Plk1 PBD binding of FITC phosphopeptide, fluorescence polarization | Potency, µM, without a hit: max response, negative = inhibition, actives largely listed as inhibitors | hit rate 2.8% among 360,000 | AID 720504, 2013; note: series mostly up to about 57 µM; % is set by controls: 0 for no effect and ±100 for the full control effect; nearly all actives have a fitted effect of over 65% in size
BAZ2B inh = qHTS Assay for Inhibitors of BAZ2B; Bromodomain adjacent to zinc finger domain protein 2B (Homo sapiens), Q9UIF8; hit rate 4.4% among 360,000; Potency, µM (top dose mostly 114 µM), for the others: top-dose activity change, negative = inhibition, most hits filed as inhibitors; AlphaScreen BAZ2B-H3K14Ac peptide displacement; note: % is set by controls: 0 for no effect and ±100 for the full control effect; nearly all actives have a fitted effect of over 60% in size
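Compounds, titrated to a top concentration of 110 uM, were incubated 30 min at room temperature with preformed BAZ2B/acetyl-K14 H3 peptide complex (50 nM each). Proximity signal was measured by AlphaScreen after 20 min with beads.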
HP1b chromo inh = HTS for Inhibitors of HP1-beta Chromodomain Interactions with Methylated Histone Tails; AlphaScreen HP1-beta / biotin-H3K9me3 peptide binding; Potency, µM (titrated, usually from 114 µM), for the others: top-dose activity change, negative = inhibition, usual class: inhibitors; hit rate 0.56% among 390,000; note: nearly all actives have a fitted effect of over 70% in size
Target sequence (P83916 whole entry, looked up): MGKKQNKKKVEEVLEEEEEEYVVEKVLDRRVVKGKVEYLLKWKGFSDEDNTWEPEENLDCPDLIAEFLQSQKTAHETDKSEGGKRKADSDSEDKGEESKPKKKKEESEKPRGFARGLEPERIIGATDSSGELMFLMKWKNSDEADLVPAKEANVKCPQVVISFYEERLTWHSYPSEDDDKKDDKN
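HP1-beta protein (50 nM final) preincubated 30 min at room temperature with biotinylated H3(1-18)K9me3 peptide (50 nM) in PBS pH 7.4, 0.01% Tween-20, then compound added for 30 min. AlphaScreen streptavidin donor/nickel chelate acceptor beads (10 ug/mL final), 30 min dark, luminescence read.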
VDR inh = Inhibitors of the vitamin D receptor (VDR): qHTS. Potency, µM, for the others: max response, negative = inhibition, usual class: inhibitors. AID 504847, 2011. VDR-SRC2-3 peptide fluorescence polarization, 2 h. Vitamin D3 receptor (Homo sapiens), P11473. hit rate 0.93% among 400,000; note: % is set by controls: 0 for no effect and ±100 for the full control effect
Target sequence (P11473 whole entry, looked up): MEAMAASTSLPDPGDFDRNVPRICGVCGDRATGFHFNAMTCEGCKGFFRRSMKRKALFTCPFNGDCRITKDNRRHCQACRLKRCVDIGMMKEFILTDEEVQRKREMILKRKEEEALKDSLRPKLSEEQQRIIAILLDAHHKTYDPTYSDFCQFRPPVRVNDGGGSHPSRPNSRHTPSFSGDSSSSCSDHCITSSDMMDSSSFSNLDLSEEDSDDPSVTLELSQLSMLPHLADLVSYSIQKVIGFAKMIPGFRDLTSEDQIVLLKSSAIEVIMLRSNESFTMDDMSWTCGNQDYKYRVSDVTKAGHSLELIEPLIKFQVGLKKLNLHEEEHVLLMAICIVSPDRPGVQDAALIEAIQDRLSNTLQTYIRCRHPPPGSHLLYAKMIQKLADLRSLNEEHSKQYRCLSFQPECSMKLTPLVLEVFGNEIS
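Two reagent solutions held at 4 deg C in the dark were dispensed, compounds pinned at 23 nl, and the mixture incubated 2 h at room temperature. Read-out: fluorescence polarization of VDR–SRC2-3 peptide binding.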
L3MBTL1 block = qHTS Assay for the Inhibitors of L3MBTL1; AID 485360, 2010; Potency, µM (titrated, usually from 57.1 µM), for the others: at the highest dose activity, negative = inhibition, usual class: inhibitors; hit rate 0.66% among 230,000; Lethal(3)malignant brain tumor-like protein 1 (Homo sapiens), Q9Y468; AlphaScreen L3MBTL1–H3K9me1 peptide binding; note: % is set by controls: 0 for no effect and ±100 for the full control effect; nearly all actives have a fitted effect of over 60% in size
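First, the protein-peptide complex forms for 30 min at room temperature (L3MBTL1 50 nM, biotinylated H3K9me1 peptide 75 nM). Next, compounds are pin-transferred and incubated 30 min. Finally, AlphaScreen beads are added and read after 30 min.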
JMJD2A Tudor = qHTS Assay for Inhibitors of JMJD2A-Tudor Domain | AID 504339, 2011 | Lysine-specific demethylase 4A (Homo sapiens), O75164 | AlphaScreen JMJD2A-Tudor / H3K4me3 peptide binding | hit rate 4.4% among 390,000 | Potency, µM (doses to about 114 µM), without a hit: at the top dose activity change, negative = inhibition, usual class: inhibitors; note: % is set by controls: 0 for no effect and ±100 for the full control effect; nearly all actives have a fitted effect of over 50% in size
* hit, by the source's call; u = inconclusive; x = no result shown; [ ] = dose if it differs, or a comment. Calls come from the whole dose curve; as a rule, active = well fitted curve in the direction sought with a large enough effect; inconclusive = small, poorly fitted or top-dose-only effect, or another doubt; inactive = no such curve, though single readings can be large; an effect the other way counts as inactive or inconclusive. Potency is the fitted concentration of half-maximal effect.

SMILES	PLK1 PBD inh	BAZ2B inh	HP1b chromo inh	VDR inh	L3MBTL1 block	JMJD2A Tudor
CC(=O)c1cnc(-c2ccccc2Cl)s1	-6%	2%	27%	1%	15%	-1%
O=C(O)Cn1nnc(-c2ccc(OCc3ccccc3)cc2)n1	-2%	x	52%	6%	x	-4%
O=C(O)CCCNC(=O)Cc1ccccc1	-14%	-15%	65%	-7%	2%	-14%
CCOC(=O)c1ccc(C(=S)N2CCCC2)cc1	7.5µM*	-5%	u	-8%	x	-15%
CC1=C(C(=O)Nc2ccc(C)cc2C)C(c2ccc(Br)cc2)n2ncc(C(=O)Nc3cccc(C)c3)c2N1 (stereo not drawn)	x	7%[57.1 µM]	25%	8%	x	-11%
COc1cc(OC)cc(-c2c(-c3cccs3)c3cc(-c4ccc(N(C)C)nc4)ccc3n2C)c1	1%	56µM*	14%	18%	-2%	u
Cc1ccc(NC(=O)CN2CCC(Cc3ccccc3)CC2)cc1S(=O)(=O)N(C)C	2%	40µM*	u	-11%	-18%	18µM*
Cc1c(C(=O)N2CCCC2)oc2c1-c1nn(CC(=O)NC(C)c3ccccc3)cc1CC2 (stereo not drawn)	x	u	14%	10%	x	u
CCc1cccc(NC(c2ccccc2)c2nnc(-c3ccccc3F)o2)c1 (stereo not drawn)	x	3%	39%	-7%	x	5%
Cc1cccc(N=C2NC(=O)/C(=C/C=C/c3ccco3)S2)c1C	15µM*	22µM*	45µM*	u	7.9µM*	40µM*
COc1ccc(NC(=O)CN2CCN(c3ccc(F)cc3)CC2)cc1	30µM*	-14%	-2%	-52%	x	25µM*
COc1ccc(CN2CCN(c3ncccn3)CC2)c(OC)c1	-9%	-5%	u	17%	-11%	u
CC12CCC3c4ccc(OCc5ccccc5)cc4CCC3C1CC(O)C2O (stereo not drawn)	x	x	x	4%	x	x
CC1(C)Cc2c(C#N)c(N3CCN(C(=O)c4ccccc4Cl)CC3)nc(-c3ccco3)c2CS1	u	40µM*	-14%	-19%	u	u
O=C(N/N=C1\C(=O)c2cccc3cccc1c23)c1ccc(O)cc1	-19%	-34%	22%	-13%	-10%[11.4 µM]	-32%
Oc1c(Br)cc(/C=N/Nc2ccc(Cl)nn2)cc1Br	u	50µM*	u	-24%	x	u
CCc1nn2c(=O)c(S(=O)(=O)Nc3ccc(C)cc3C)c(C)nc2s1	x	-1%	5%	10%	x	-18%
CN(C)c1ccc(NC(=O)CSc2nnc(-c3cccs3)n2Cc2ccco2)cc1	0%	45µM*	u	-10%	x	40µM*
Cc1cccc(-n2c(C)cc(C(=O)C(=O)Nc3ccccc3F)c2C)c1C	x	-38%	10%	-6%	x	-17%
CC1CCN(C(=O)C2CCN(CC(C)c3ccccc3)CC2)CC1 (stereo not drawn)	2%	59%	u	-13%	0%	u
CCn1cc(S(=O)(=O)c2ccc(C)cc2C)c(=O)c2cc(F)c(N3CCCCC3)cc21	x	-7%	21%	10%	x	-16%
COc1ccccc1CCNC(=O)C(=O)NCC1OCCN1S(=O)(=O)c1ccc2c(c1)OCCO2 (stereo not drawn)	-4%	-13%	23%	22%	x	-16%
C=CCn1c(-c2ccoc2)n[nH]c1=S	-12%	u	u	-4%	2%	5µM*
COC(=O)c1ccc(NC(=O)CCS(=O)(=O)c2ccc3c(c2)NC(=O)C(C)S3)cc1 (stereo not drawn)	6µM*	-24%	2%	u	x	u
CCCC1=C/C(=C/c2ccc(-c3ccccc3OC)o2)C(=O)O1	u	40µM*	-28%	-13%	-18%	u
SMILES	PLK1 PBD inh	BAZ2B inh	HP1b chromo inh	VDR inh	L3MBTL1 block	JMJD2A Tudor
N#Cc1cnc2c(-c3ccccc3)c(-c3ccccc3)nn2c1N	19µM*	-19%	-8%	u	-9%	u
COc1ccc(CCNC(=O)CCn2cccc2)cc1OC	-1%	u	0%	11%	-3%	-25%
CCSCc1nnc(SCC(=O)Nc2ccc(OC)cc2)n1C	-11%	-32%	-6%	-6%	-1%	-14%
COCCOC(=O)c1c(C)oc2c1cc(NS(=O)(=O)c1ccc(Cl)c(C)c1)c1ccccc12	x	-12%	45%	7%	x	-17%
CCOC(=O)c1c(C)[nH]c(C(=O)CSc2nnc(C3CC3)n2N)c1C	24µM*	13%	u	u	x	u
Cc1c(C)n(C)c2ccc(C(=O)NCCCN3CCN(c4ccccc4F)CC3)cc12	0%	u	u	7%	x	56µM*
Cc1cc(C)c2c(CC(=O)N(Cc3ccc(N(C)C)cc3)Cc3ccco3)coc2c1	x	10µM*	u	7%	x	13µM*
CCOC(=O)c1c(-c2cccc([N+](=O)[O-])c2)csc1NC(=O)C1CC1	-12%	-36%	-9%	3%	-11%	-28%
Clc1ccc(OCCCN2CCCCC2)c(Br)c1	0%	79µM*	u	-3%	-1%	4µM*
Cc1ccccc1C(=O)N(Cc1ccc(N(C)C)cc1)Cc1ccco1	x	35µM*	u	12%	x	45µM*
CCN(C(=O)CSc1nc2cc(S(=O)(=O)N(CC)CC)ccc2o1)C1CCS(=O)(=O)C1 (stereo not drawn)	21µM*	-21%	u	u	x	-1%
O=C(O)c1cccc(N/N=C(\N=Nc2ccccc2)c2ccccc2)c1	u	14µM*	35µM*	u	u	40µM*
CCN(CCS(=O)(=O)c1ccc(Cl)cc1)Cc1nc2ccccc2c(=O)[nH]1	-7%	x	25%	1%	0%	-12%
CO[C@@]1(NC(=O)CSCC#N)C(=O)N2C(C(=O)O)=C(CSc3nnnn3C)CSC21 (stereo partly drawn)	x	x	x	-16%	x	x
COc1ccccc1C(CNC(=O)c1cccc(S(=O)(=O)NCc2ccccc2)c1)N(C)C (stereo not drawn)	-3%	4%	19%	-9%	-6%	-14%
COc1ccc(S(=O)(=O)NC(Cc2cnc[nH]2)C(=O)O)cc1 (stereo not drawn)	-5%	-2%	5%	-16%	7%	13µM*
CCOC(=O)CSc1n[nH]c(-c2ccco2)n1	30µM*	11%	17%	-26%	x	u
